# ChEMBL document CHEMBL3988442, “University of Dundee, Small-Polar-MMV Screening Library” (2021)
# What was measured:
# [1] = molecular target: T1, Aspartate--tRNA(Asp/Asn) ligase (Mycobacterium tuberculosis (strain ATCC 25618 / H37Rv)) (UniProt P9WFW3); assay: Assay for Asp RNA synthetase-1 from Mycobacterium tuberculosis; type: functional; set-up: scale not given: direction of the effect not stated beside the values; details: 30 µM; also: in the data most compounds retested in dose-response had high values
# T1 sequence (whole entry): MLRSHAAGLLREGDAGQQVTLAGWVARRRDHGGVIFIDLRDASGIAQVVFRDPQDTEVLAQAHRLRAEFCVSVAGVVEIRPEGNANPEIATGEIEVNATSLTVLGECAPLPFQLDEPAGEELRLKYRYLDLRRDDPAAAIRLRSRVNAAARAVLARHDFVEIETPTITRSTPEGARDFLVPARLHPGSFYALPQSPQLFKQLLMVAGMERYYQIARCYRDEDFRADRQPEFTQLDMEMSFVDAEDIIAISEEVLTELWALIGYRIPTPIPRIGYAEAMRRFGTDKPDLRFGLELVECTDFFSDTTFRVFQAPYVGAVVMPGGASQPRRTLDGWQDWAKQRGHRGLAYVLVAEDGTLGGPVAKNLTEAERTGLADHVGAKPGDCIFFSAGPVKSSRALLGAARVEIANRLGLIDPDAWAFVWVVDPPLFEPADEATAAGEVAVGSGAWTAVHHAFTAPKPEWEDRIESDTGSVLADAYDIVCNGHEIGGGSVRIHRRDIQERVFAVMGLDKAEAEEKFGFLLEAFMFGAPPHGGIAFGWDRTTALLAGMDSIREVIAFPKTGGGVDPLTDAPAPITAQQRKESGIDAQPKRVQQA
# [2] = molecular target: Shiga toxin 2 (Escherichia coli O157:H7) (UniProt P09385+P09386); assay: E. coli 0.157:H7 Shiga Toxin SOP - stx2 screening assay; type: functional; set-up: scale not given: direction of the effect not stated beside the values; details: 30 µM
structure (smiles),measurement,setting,value
Cc1noc([C@@]23CCO[C@@H]2CCN(CC2CCOCC2)C3)n1,Percent Effect,[1],6.14%
same,Percent Effect,[2],-16.8%
Cc1nc(CCN(C)C(=O)C2COc3ccccc3C2)no1 (configuration not stated),Percent Effect,[1],0.743%
same,Percent Effect,[2],-10.1%
Cc1cccc(C(=O)N2CCC(Cc3cnc4[nH]ccc4c3)CC2)n1,Percent Effect,[1],4.87%
same,Percent Effect,[2],5.08%
O=C1CC2(CCN(CCO)CC2)CN1Cc1cc(F)cc(F)c1,Percent Effect,[1],-2.67%
same,Percent Effect,[2],11.4%
Cc1n[nH]c(C)c1C1COCCN1C(=O)Cc1cccc(F)c1 (configuration not stated),Percent Effect,[1],3.85%
same,Percent Effect,[2],-14.1%
Cc1cnn(CC2CN(CC(=O)NCCc3cccs3)CCO2)c1 (configuration not stated),Percent Effect,[1],-11.2%
same,Percent Effect,[2],6.55%
CCS(=O)(=O)N1CC[C@H](OC)[C@@H]1Cc1ccncc1,Percent Effect,[1],-2.52%
same,Percent Effect,[2],-2.84%
CC(=O)N1CCC(C(=O)N(C)[C@@H]2CCC[C@@H](N3CCCC3)[C@@H]2O)CC1,Percent Effect,[1],1.35%
same,Percent Effect,[2],-6.16%
Cc1cc(C)n(C2CCCN(C(=O)Cc3csc(C)n3)C2)n1 (configuration not stated),Percent Effect,[1],-6.85%
same,Percent Effect,[2],5.9%
CC(Cc1ccco1)NC(=O)Nc1cnn(CC(N)=O)c1 (configuration not stated),Percent Effect,[1],2.29%
same,Percent Effect,[2],-8.5%
Cc1cnc(N2CCC3(CCCN(c4ccc(C)nn4)C3)C2)nc1 (configuration not stated),Percent Effect,[1],-0.547%
same,Percent Effect,[2],-25.4%
Cc1cnc(N2CC3(CCN(C(=O)c4ccoc4)C3)C2)nc1,Percent Effect,[1],0.713%
same,Percent Effect,[2],-36.5%
c1cnnc(N2CCCC(NCc3ccc(-n4cccn4)cc3)C2)c1 (configuration not stated),Percent Effect,[1],-2.36%
same,Percent Effect,[2],11%
Cc1ccc(F)c(OC2(C(=O)O)CCN(C(=O)N3CCCC3)CC2)c1,Percent Effect,[1],-1.17%
same,Percent Effect,[2],-2.51%
CNC(=O)c1nc2c(s1)CCN(C(=O)Cc1ccc(OC)cc1)CC2,Percent Effect,[1],0.107%
same,Percent Effect,[2],-7.44%
Cc1ccc(OCCNC(=O)C(C)n2cncn2)cc1 (configuration not stated),Percent Effect,[1],4.54%
same,Percent Effect,[2],4.25%
